Measurements: PubChem BioAssay (NCATS)
Results filed as inconclusive are left out. Active and inactive are the calls of the source. The call rests on the fitted dose curve; in most records, active means well fitted cell-killing curve with a large enough effect; inconclusive means small, poorly fitted or top-dose-only effect, or effect the other way; inactive means flat fitted curve, though single readings scatter.

Tests used:
Test in all cases: Primary qHTS to identify gynecologic anti-cancer compounds using libraries of approved drugs and bioactive compounds (AID 1345084); further: nearly all actives have a fitted effect of over 55% in size
[1] = tested on: C33A; settings: Gynecologic cancer cell panel viability, ATPlite luminescence, 48 h; series mostly up to 57.5 µM
Method in brief: (§1)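 Cell viability after 48 h drug treatment, ATPlite luminescence readout; five doses.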

[2] = tested on: CAOV3; settings: Gynecologic cancer cell panel viability, ATPlite luminescence, 48 h; series mostly up to 57.5 µM
Method in brief: as §1

[3] = tested on: CASKI; settings: Gynecologic cancer cell panel viability, ATPlite luminescence, 48 h; series mostly up to 57.5 µM
Method in brief: as §1

[4] = tested on: Es-2; settings: Gynecologic cancer cell panel viability, ATPlite luminescence, 48 h; series mostly up to 57.5 µM
Method in brief: as §1

[5] = tested on: HeLa; settings: Gynecologic cancer cell panel viability, ATPlite luminescence, 48 h; series mostly up to 57.5 µM
Method in brief: as §1

[6] = tested on: Hek293T; settings: Gynecologic cancer cell panel viability, ATPlite luminescence, 48 h, control line for the selectivity index; series mostly up to 57.5 µM
Method in brief: as §1

[7] = tested on: JEG-3; settings: Gynecologic cancer cell panel viability, ATPlite luminescence, 48 h; series mostly up to 57.5 µM
Method in brief: as §1

[8] = tested on: OV90; settings: Gynecologic cancer cell panel viability, ATPlite luminescence, 48 h; series mostly up to 57.5 µM
Method in brief: as §1

[9] = tested on: PA-1; settings: Gynecologic cancer cell panel viability, ATPlite luminescence, 48 h; series mostly up to 57.5 µM
Method in brief: as §1

[10] = tested on: SKOV3; settings: Gynecologic cancer cell panel viability, ATPlite luminescence, 48 h; series mostly up to 57.5 µM
Method in brief: as §1

Measured: Potency

COc1ccc2c(c1)c(CC(=O)OCC(=O)O)c(C)n2C(=O)c1ccc(Cl)cc1
inactive: all assays above

Cc1ccnc2c1NC(=O)c1cccnc1N2C1CC1
not listed: [10]
inactive: all other assays above

C#CCN[C@@H]1CCc2ccccc21
inactive: all assays above

O=c1oc2c(O)c(O)cc3c(=O)oc4c(O)c(O)cc1c4c23
inactive: all assays above

C[C@]12C=CC(=O)C=C1CC[C@@H]1[C@@H]2C(=O)C[C@@]2(C)[C@H]1CC[C@]2(O)C(=O)CO
inactive: all assays above

Nc1[nH]c(=O)ncc1F
inactive: all assays above

COc1ccccc1OCC(O)COC(N)=O (centres undefined)
inactive: all assays above

O=S(=O)(c1cccc2cnccc12)N1CCCNCC1
inactive: all assays above

COc1cnc(NS(=O)(=O)c2ccc(N)cc2)nc1
inactive: all assays above

CCn1cc(C(=O)O)c(=O)c2cc(F)c(N3CCNCC3)nc21
inactive: all assays above

CCCN[C@H]1CCc2nc(N)sc2C1
inactive: all assays above

CCCOc1ccc(C(=O)OCCN(CC)CC)cc1N
inactive: all assays above

NC(=O)N1c2ccccc2CC(=O)c2ccccc21
inactive: all assays above

COC(c1ccccc1)(c1ccccc1)[C@H](Oc1nc(C)cc(C)n1)C(=O)O
inactive: all assays above

O=S(=O)(O)CCS
inactive: all assays above

CCOC(=O)c1ccc(C#Cc2ccc3c(c2)C(C)(C)CCS3)nc1
inactive: all assays above

CC[C@H](NC(C)C)[C@H](O)c1ccc(O)c2[nH]c(=O)ccc12
inactive: all assays above

CN(C)CCc1c[nH]c2ccc(C[C@H]3COC(=O)N3)cc12
inactive: all assays above

CC1=CC(=O)c2ccccc2C1=O
inactive: all assays above

O=P(O)(O)C(O)(Cc1cccnc1)P(=O)(O)O
inactive: all assays above
